An excerpt weighted towards active compounds, which were near 11% of everything screened.
G9a block: inhibitors of human histone lysine methyltransferase G9a. Q96KQ7. G9a H3K9 monomethylation, AlphaScreen, 2 h. Potency, µM (highest dose often 102 µM), inactives show at the top dose activity, negative = inhibition, most hits filed as inhibitors. actives 8.8% (n = 350,000); further: on the % scale 0 is the no-effect control and ±100 the full control effect; nearly all actives have a fitted effect of over 75% in size
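Compounds were preincubated with 20 nM G9a for 15 min, after which biotinylated H3K9 peptide (500 nM) and SAM (20 uM) started a 2 h room-temperature reaction. Monomethylated product was quantified by antibody-based AlphaScreen chemiluminescence.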
L3MBTL1 inh: L3MBTL1 (human) inhibition | Q9Y468 | AlphaScreen L3MBTL1–H3K9me1 peptide binding | AID 485360 | Potency, µM (series often up to 57.1 µM), for inactives: top-dose activity, negative = inhibition, hits mostly inhibitors | actives 0.66% (n = 230,000); further: on the % scale 0 is the no-effect control and ±100 the full control effect; nearly all actives have a fitted effect of over 60% in size
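Read-out is AlphaScreen signal from streptavidin donor and nickel chelate acceptor beads (10 ug/mL final each) bridging L3MBTL1 (50 nM) and biotinylated K9-monomethylated H3(1-15) peptide (75 nM), after 30 min compound exposure at room temperature.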
HP1b chromo inh: inhibitors of HP1-beta chromodomain binding to methylated histone tails. P83916. AlphaScreen HP1-beta / biotin-H3K9me3 peptide binding. Potency, µM (series often up to 114 µM), inactives show at the top dose activity change, negative = inhibition, hits mostly inhibitors. actives 0.56% (n = 390,000). AID 540317; further: nearly all actives have a fitted effect of over 70% in size
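HP1-beta protein (50 nM final) preincubated 30 min at room temperature with biotinylated H3(1-18)K9me3 peptide (50 nM) in PBS pH 7.4, 0.01% Tween-20, then compound added for 30 min. AlphaScreen streptavidin donor/nickel chelate acceptor beads (10 ug/mL final), 30 min dark, luminescence read.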
BAZ2B inh: inhibitors of human BAZ2B bromodomain; AlphaScreen BAZ2B-H3K14Ac peptide displacement; Potency, µM (series often up to 114 µM), for the others: at the top dose activity change, negative = inhibition, usual class: inhibitors; Q9UIF8; AID 504333; actives 4.4% (n = 360,000); further: on the % scale 0 is the no-effect control and ±100 the full control effect; nearly all actives have a fitted effect of over 60% in size
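AlphaScreen luminescence quantifies BAZ2B engagement of H3K14Ac peptide; the protein and biotinylated peptide are both at 50 nM final, buffer PBS pH 7.4 with 0.01% Tween-20, all steps at room temperature.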
JMJD2A Tudor: JMJD2A Tudor domain (human) inhibition. O75164. AlphaScreen JMJD2A-Tudor / H3K4me3 peptide binding. Potency, µM (titrated, usually from 114 µM), for the others: at the top dose activity change, negative = inhibition, usual class: inhibitors. actives 4.4% (n = 390,000). AID 504339; further: on the % scale 0 is the no-effect control and ±100 the full control effect; nearly all actives have a fitted effect of over 50% in size
The depositor's hits bear a star; u = inconclusive; x = no result shown; ! = a repeat was not active; [ ] = dose if it differs, or a comment. The call rests on the fitted dose curve; in most records, active means well fitted inhibition curve with a large enough effect; inconclusive means small, poorly fitted or top-dose-only effect; inactive means no such curve, though single readings can be large or run the other way. Potency means the concentration at half of the fitted maximal effect.

SMILES	G9a block	L3MBTL1 inh	HP1b chromo inh	BAZ2B inh	JMJD2A Tudor
CCN1CCN(c2cc(C)c3cc(NC(=O)c4cccc(Cl)c4)ccc3n2)CC1	-35%[59 µM]	x	-4%	-2%	u
Cc1cc(-c2ccccc2)c(C#N)c(=S)[nH]1	1.3µM*	2%	79µM*	-9%	6.3µM*
CCC1CN(C(=O)N2CCC(C(=O)NCCN(CC)CC)CC2)c2ccccc2O1 (configuration not stated)	-49%[59 µM]	x	2%	u	u
CCC(=O)NC(c1ccco1)c1cc(Cl)c2c(c1O)NCCC2 (configuration not stated)	x	x	x	x	56µM*
Cc1ccc(S(=O)(=O)N2CCN(C3CCC(c4ccccc4)CC3)CC2)cc1 (configuration not stated)	-6%	-1%	x	9%	x
O=C(Nc1cccc(Cl)c1)c1cc(N=Nc2ccc([N+](=O)[O-])cc2Cl)ccc1O	2.8µM*	u	u	2.8µM*	4.5µM*
COc1cc(CNCc2ccncc2)cc(Br)c1OCc1ccccc1F	19%[2.33 µM]	4%	64%	u	-31%
COc1cc(OC)c(NC(=O)c2cc3c(=O)oc4ccc(C)cc4c3s2)cc1Cl	6%[59 µM]	x	32%	2%	-15%
CC(C)(C)N1C(=O)c2ccccc2NC(=O)N1Cc1ccccc1	-24%[59 µM]	x	37%	-12%	-1%
Cc1ccc(OCC(=O)c2c(O)c3ccccc3oc2=O)cc1C	12%[12.7 µM]	-1%	16%	u	40µM*
Cc1cc(N/N=C2/CCCc3ccccc32)nc2ccccc12	50µM*	8%	18%	u	u
CCOc1ccc(NC(=O)C2CCCN(S(=O)(=O)c3ccc4[nH]c(=O)ccc4c3)C2)cc1 (configuration not stated)	-8%[59 µM]	x	6%	-24%	50µM*!
Cc1cccn2cc(CSc3ccccc3N)nc12	u	x	36%	3%	-14%
Cc1ccc(NS(=O)(=O)c2cc3c(cc2-c2cn[nH]c2)NC(=O)CO3)cc1C	x	x	x	x	-26%
COc1cccc(C(=O)NCCS(=O)(=O)N2CCN(C(=O)c3ccco3)CC2)c1	14µM*	-1%	37%	12%	-3%
CCOC(=O)c1ccc(NC(=O)CCc2c(C)nc3nc[nH]n3c2=O)cc1	-6%[59 µM]	x	28%	56µM*	-10%
COc1ccc(-c2[nH]c(-c3ccc(C(=O)O)cc3)nc2-c2ccccc2)cc1	79µM*	0%	19%	79µM*	u
c1ccc(-c2csc3nnc(SCc4ccc5c(c4)OCO5)n23)cc1	-54%[59 µM]	12%	-5%	-30%	20µM*
O=C(Cn1ncc(Cl)c(Cl)c1=O)N1CCN(S(=O)(=O)c2ccc3ccccc3c2)CC1	45µM*	-6%	36%	11%	-4%
COc1cc(/C=C/C(=O)c2ccc(NS(=O)(=O)c3ccc(C)cc3)cc2)cc(OC)c1O	40µM*	-14%	u	u	-33%
CCN1C(=NCC(C)C)N[C@@H](c2cccc(C(F)(F)F)c2)C(C(=O)OC)=C1C	7%[12.7 µM]	21%	31%	u	18µM*
COc1ccc(C(=O)Nc2nncs2)cc1S(=O)(=O)N1CCOCC1	56µM*	x	3%	10%	-12%
CC(NC(=O)CN1C(=O)COc2ccc(S(=O)(=O)N3CCCCCC3)cc21)c1ccccc1 (configuration not stated)	-7%[59 µM]	x	17%	-14%	-9%
Cc1cccc(C)c1NC(=O)Cn1nnc(C(=O)Nc2c(C)cccc2C)c1N	1%[59 µM]	x	15%	x	-8%
O=C(c1cc([N+](=O)[O-])cc([N+](=O)[O-])c1)N(Cc1nnc(-c2ccccc2Cl)o1)C1CC1	u	-7%	15%	-30%	u
SMILES	G9a block	L3MBTL1 inh	HP1b chromo inh	BAZ2B inh	JMJD2A Tudor
O=S(=O)(NCC(c1cccs1)S(=O)(=O)c1ccccc1)c1ccccc1 (configuration not stated)	6%[59 µM]	x	27%	-2%	-11%
COc1ccc(C(=O)Nc2ccc(S(=O)(=O)NC(C)=O)cc2)cc1[N+](=O)[O-]	50µM*	2%	29%	-15%	-18%
COc1ccc(NS(=O)(=O)c2ccc(N3CCCC3)c(NC(=S)Nc3cccc(S(=O)(=O)N(C)C)c3)c2)cc1	1.6µM*	-11%	x	u	x
COc1ccc(S(=O)(=O)c2c(Nc3cccc(C)c3C)sc(C(=O)c3ccccc3)c2N)cc1	-4%[59 µM]	x	24%	-19%	-25%
CC(=O)C1=C(C)NC(SCC(=O)c2ccccc2)=C(C#N)C1c1ccco1 (configuration not stated)	u	-14%	x	12%	x
Cc1cc2[nH]c3c4ccccc4nc(C)c3c2cc1C	x	x	3%	x	u
Fc1cccc(C[n+]2csc3ccccc32)c1	11µM*	-12%	18%	u	79µM*
CCn1c(=O)c(=O)n(CC)c2cc(N3CCCCC3)c(NC(=O)c3cccc(OC)c3)cc21	-35%[59 µM]	x	13%	1%	-9%
COc1cc(NS(=O)(=O)c2ccc(NC(=O)COc3cccc(C)c3)cc2)nc(OC)n1	25µM*	x	4%	1%	-14%
Cc1oc2c(c(C)cc3oc(=O)c(CC(=O)NCCc4ccccc4)c(C)c32)c1C	-9%[59 µM]	x	17%	-6%	-8%
Cc1cccc(C(=O)N2CCc3cc(CNC(=O)c4cc5ccccc5[nH]4)ccc32)c1	-16%[59 µM]	x	-12%	-9%	-27%
COc1cccc(N=c2oc3cc(O)ccc3cc2C(=O)NCC2CCCO2)c1 (configuration not stated)	-10%	-20%	8%	35µM*	-35%
COc1ccc(Cl)cc1NC(=O)CN(C)C(=O)c1ccc(N2CCCCCC2)c([N+](=O)[O-])c1	22µM*	-14%	u	u	u
C=CCCCCCCCCC(=O)Nc1ncccn1	-3%	4%	-10%	1%	-26%[11.4 µM]
O=C1OC2(CCCCC2)OC(=O)C1=CNc1nccs1	50µM*	10%	32%	-22%	-12%
CCCN1C(=O)/C(=C2/C=Cc3ccccc3N2CC)SC1=S	3.2µM*	u	3.2µM*	2.8µM*	5.6µM*
CCN(CC)c1ccc(/C=N/OCC(=O)N2CCCc3ccccc32)cc1	40µM*	-14%	u	u	u
CCOC(=O)c1ccc(CN(Cc2ccc(F)cc2)S(=O)(=O)c2cc(C(=O)Nc3cccc(C(F)(F)F)c3)ccc2F)cc1	0%[59 µM]	x	17%	-5%	-17%
